Assay results as given in PubChem BioAssay AID651644 (National Center for Advancing Translational Sciences (NCATS), 2012).
Among all 360,000 compounds or so, about 750 (0.21%) were called active. Roughly 2% stayed inconclusive and do not appear here. Many of the other results were omitted from the sample, so actives are more common in it than they were. Values without a mark were called inactive. The call rests on the fitted dose curve; in most records, active means well fitted falling curve with a large enough effect; inconclusive means small, poorly fitted or top-dose-only effect; inactive means no such curve, though single readings can be large or run the other way.

assay: qHTS Assay for Inhibitors of the HIV-1 protein Vpr; further: nearly all actives have a fitted effect of over 50% in size; details: S. pombe RE007 Vpr strain, BacTiter-Glo ATP luminescence, 24 h; series mostly up to 92.2 µM; activity change, negative = less growth: at the top concentration
Excerpt: Human immunodeficiency virus type 1 (HIV-1), the causative agent of AIDS, contains a protein called viral protein R (Vpr) that plays an important role in the viral life cycle and the pathogenesis of HIV-1.
These Vpr specific activities include cytoplasmic-nuclear shuttling, induction of cell cycle G2 arrest and cell killing. The cytoplasmic-nuclear shuttling is believed to participate in nuclear transport of the proviral integration complex (PIC). The cell cycle G2 arrest induced by Vpr is thought to suppress human immune functions by preventing T cell clonal expansion and to provide an optimized cellular environment for maximal levels of viral replication. In addition, Vpr induces apoptosis, which may contribute to the depletion of CD4 T cells in HIV-infected patients. Since the Vpr-specific activities have been linked to such clinical manifestation of AIDS as activation of viral replication, suppression of host immune responses and depletion of CD4+ T-lymphocytes, identification of new molecular probes that can inhibit the Vpr activities could potentially provide a new approach to reduce Vpr-mediated detrimental effects in HIV-infected patients, and thus prolong patient's lives. Currently, there are no anti-Vpr drugs.
A fission yeast (Schizosaccharomyces pombe) model system for the Vpr studies has been developed which measures HIV-1 Vpr-induced cell death. This assay will be used for to screen the NIH Molecular Libraries Small Molecule Repository (MLSMR) identify small molecule HIV-1 Vpr inhibitors.
NIH Chemical Genomics Center [NCGC]
NIH Molecular Libraries Probe Centers Network [MLPCN]
Assay Submitter (PI): Richard Zhao, University of Maryland
The fission yeast RE007 strain was used, which carries a single integrated copy of HIV-1 vpr gene in the yeast chromosome. The starting culture was frozen stock 100ul of yeast RE007 in 150ml of *PMG+AL medium, Incubation in 30 degree plus 99% humidity for 18 hours. Next day dispensed 2.5ul of PMG+AL medium in each well to 1536 well white solid plate, then 23nL compound were delivered to each well using a pin tool. Check OD for overnight culture and add cell density at 0.01 for each well, incubation in 30 degree plus 99% humidity for 24 hours. After add 5 ul of *BacTiter/Glo detect reagent to each well at room temperature for 5 minutes then to red out results with Viewlux CCD camera.
On the % scale 0 is the no-effect control and ±100 the full control effect.

| SMILES | activity change, negative = less growth [%] | Potency |
| --- | --- | --- |
| Oc1ccccc1CNc1ncc(Br)cc1Br | – | 35.5 µM (active) |
| COc1ccc(N=Nc2c(-c3ccc(OC)cc3)[nH]oc2=O)cc1 | -3.2 | – |
| CC(C)CN(C(=O)CN1CCN(S(=O)(=O)c2ccccc2)CC1)c1c(N)n(CC(C)C)c(=O)[nH]c1=O | -0.551 | – |
| COc1ccc(CCN2C(=O)CC(N3CCC(C(N)=O)CC3)C2=O)cc1OC (stereo not given) | -26.9 | – |
| CC(C)(C)C(=O)Nc1ccc(C(=O)N/N=C/c2ccccc2OC(=O)c2ccc(Cl)cc2Cl)cc1 | -4.71 | – |
| COC(=O)C1CCN(C(=O)COC(=O)c2cc(S(=O)(=O)N3CCOCC3)ccc2C)CC1 | 13.4 | – |
| O=C(O)c1ccc(N=NN2CCOCC2)cc1 | 3.61 | – |
| CC(C)CC1(C(=O)NCc2ccccn2)C=CCN1C(=O)c1ccccc1 (stereo not given) | -16.5 | – |
| CCC(c1nnc(SCC(=O)NNC(=O)c2ccccc2)n1Cc1ccccc1)N(C)C (stereo not given) | 4.7 | – |
| CCCCOC(=O)c1ccc(N2C(=O)CC(N3CCN(C/C=C/c4ccccc4)CC3)C2=O)cc1 (stereo not given) | -15.3 | – |
| Cc1cccc(C(=O)NCc2nnc(SC(C)C(=O)Nc3nnc(C)s3)n2C)c1 (stereo not given) | 31.2 | – |
| CCOc1ccc(NCCC(=O)c2ccc3c(c2)OCO3)cc1 | – | 31.6 µM (active) |
| CCOc1ccc(C(=O)CCC(=O)NC2=NCCS2)cc1 | -25.9 | – |
| Cc1ccc(C)c(-n2cc(CN3CCN(C(=O)c4ncn[nH]4)CC3)c(-c3ccccc3)n2)c1 | 2.12 | – |
| O=c1c2ccccc2ncn1CCc1ccncc1 | -15.9 | – |
| CCc1ccc2oc(-c3ccc(N)cc3)nc2c1 | – | 11.2 µM (active) |
| COc1ccc(C(=O)NC2CC2)cc1OC1CCN(Cc2ccc(SC)cc2)CC1 | 5.43 | – |
| CCOC(=O)c1c(Cc2ccc(Cl)cc2)c[nH]c1C | -1.99 | – |
| COC(=O)c1cc(C(=O)OC)cc(N2C(=O)CC(N3CCN(c4ccccc4)CC3)C2=O)c1 (stereo not given) | -22.8 | – |
| O=C(NC1CCCC1)C(c1c(F)cccc1Cl)N(C(=O)c1csnn1)C1CC1 (stereo not given) | 5.17 | – |
| O=C(OCC(O)C(O)COC(=O)c1ccccc1)c1ccccc1 (stereo not given) | 11 | – |
| Cc1ccc(CN(Cc2cccnc2)C(=S)Nc2cc(Cl)ccc2C)cc1 | -11 | – |
| Cc1ccc(S(=O)(=O)NCCCn2ccnc2)cc1C(=O)NC(C)C | 11.2 | – |
| Cn1cnnc1SCC(=O)NNC(=O)COc1ccc(Br)cc1 | 7.44 | – |
| CN(O)C(=S)c1ccccc1 | – | 12.6 µM (active) |
| COC(=O)[C@@H]1C[C@@]2(O)[C@H](O)[C@H](O)[C@H](O)C[C@H]2N1Cc1ccc(C)s1 | 8.05 | – |
| O=C(Nc1cccc2ccccc12)c1onc2c1CCCC2 | – | 14.1 µM (active) |
| O=C(CCn1nnnc1CN1CCOCC1)N1CCC(c2ccccc2Cl)C1 (stereo not given) | 3.11 | – |

| SMILES | activity change, negative = less growth [%] | Potency |
| --- | --- | --- |
| CCOc1ccc(CCNC(=O)COC(=O)c2ccc(F)c(S(=O)(=O)N3CCOCC3)c2)cc1OCC | 15.6 | – |
| CCCNC(=O)c1ccccc1NC(=O)CSCc1ccc(OC)cc1 | -1.72 | – |
| O=c1[nH][nH]c2c1[C@H](c1ccc(Cl)cc1)O[C@H](CCc1ccccc1)C2 | -16.7 | – |
| Cc1ccc(NC(=O)[C@H](Cc2ccccc2)NC(=O)C2CCNCC2)cc1 | 13.7 | – |
| CC1(C(=O)Nc2ccc3c(c2)OCCO3)CSCC(=O)N1CCOc1ccccc1 (stereo not given) | -4.71 | – |
| O=C(CNCc1cccs1)Nc1cc(S(=O)(=O)N2CCCC2)ccc1Cl | 12.6 | – |
| CC1(C)C(c2cccs2)=[N+]([O-])C2(CCCCC2=O)N1O (stereo not given) | 2.59 | – |
| O=C(C(=O)N1CCN(c2ccccc2)CC1)c1ccc2c(c1)OCO2 | -7.63 | – |
| COc1ccc(C(=O)CN2C(=O)NC3(CCc4ccccc43)C2=O)c(OC)c1 (stereo not given) | -0.673 | – |
| COc1cccc(C(=O)N/N=C(\C)c2cccc(NC(=O)c3ccc(F)cc3)c2)c1OC | 4.97 | – |
| CC1CCCC(C)N1C(=O)CN1CCN(c2nc(-c3ccc(F)cc3)cs2)CC1 (stereo not given) | 2.33 | – |
| CN(C)C(=O)c1cccc(-c2cnc3sc(NCc4ccc5c(c4)OCO5)nn23)c1 | 17.8 | – |
| CCOC(=O)C(Cc1ccc(N)cc1)N1C(=O)c2ccccc2C1=O (stereo not given) | -18.5 | – |
| CC(C)C(c1nnnn1C1CCCCC1)N1CCN(C(=O)c2ccco2)CC1 (stereo not given) | -6.16 | – |
| CC(Oc1ccc(F)cc1)C(=O)Nc1cc(S(=O)(=O)N2CCOCC2)ccc1N1CCN(C)CC1 (stereo not given) | 12.3 | – |
| Cc1ccc(C)c(OCCC(=O)OCC(=O)N2CCN(c3ccccc3)CC2)c1 | -7.5 | – |
| Cc1nn(C)c(C)c1S(=O)(=O)N1CCc2ccccc21 | 12.9 | – |
| O=S(=O)(c1ccc2c(c1)OCCO2)N1CCc2ccccc21 | 5.48 | – |
| FC(F)(F)C1CCCN(c2nsc3ccccc23)C1 (stereo not given) | – | 8.91 µM (active) |
| Cc1cc(C)cc(NC(=O)Cn2cnc3c(nnn3Cc3ccc(F)cc3)c2=O)c1 | 18.1 | – |
| CCOc1ccc(CCNC(=O)CSc2cc(=O)n(C)c3ccc(Cl)cc23)cc1OCC | -8.18 | – |
| CC1CCCN(CCCNC(=O)CN2C(=O)COc3ccc(S(=O)(=O)N4CCOCC4)cc32)C1 (stereo not given) | -1.37 | – |
| CCOC(=O)c1ccc(N2C(=O)CC(Sc3nc(O)c(CC)c(=O)[nH]3)C2=O)cc1 (stereo not given) | -7.6 | – |
| O=C(c1cccc(Br)c1)N1CCN(C2=NS(=O)(=O)c3ccccc32)CC1 | -12.3 | – |
| CC(=O)NC(CC(=O)Nc1cccc(S(=O)(=O)N2CCCC2)c1)c1ccccc1 (stereo not given) | 1.4 | – |
| CC(NC(=O)Nc1cccc([N+](=O)[O-])c1)c1ccc2c(c1)OCO2 (stereo not given) | 10.8 | – |
| Nc1nonc1-n1nnc(C(=O)N/N=C/c2ccc(Cl)cc2)c1-c1ccc2c(c1)OCO2 | 6.44 | – |
